# Compound activity as filed in PubChem.
# A selection: hits, their analogues and other compounds. The true share with any hit is near 3%.
# TrxR1 substrate – substrates of rat thioredoxin reductase 1 | O89049 | purified TrxR1 substrate turnover, NADPH consumption readout | Potency, µM (series often up to 114 µM), for inactives: at the top dose activity change, negative = substrate turnover | 390,000 tested, 0.01% active; note: % is set by controls: 0 for no effect and ±100 for the full control effect; nearly all actives have a fitted effect of over 50% in size
#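 Rat TrxR1, dispensed at 90 nM, was prereduced with 400 uM NADPH (final) for 5 min at ~22 deg C, then incubated with compound 15 min before 400 uM selenite. A first-read NADPH fluorescence drop versus no-compound background flagged substrates.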
# A549 viability – counter-screen for Nrf2 inhibitors: cytotoxicity in A549 cells; A549 ARE-Fluc cells, CellTiter-Fluor viability, 18-24 h; Potency, µM (top dose mostly 46 µM), for the others: top-dose activity change, negative = cytotoxicity, usual class: inhibitors; 390,000 tested, 0.16% active; AID 504648; note: % is set by controls: 0 for no effect and ±100 for the full control effect
#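 Cytotoxicity counterscreen: CellTiter-Fluor fluorescence was measured in A549 ARE_Fluc cells after 18-24 h of compound exposure in a concentration series. The subsequent BugLite luminescent read reports ARE-luciferase activity.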
# GALK inhibitor – blocks human galactokinase activity. P51570. Purified GALK, Kinase-Glo residual ATP luminescence. Potency, µM (series often up to 57.5 µM), for inactives: top-dose activity change, negative = inhibition, actives largely listed as inhibitors. 270,000 tested, 0.007% active. AID 1868; note: % is set by controls: 0 for no effect and ±100 for the full control effect
# Target sequence (P51570 whole entry, looked up): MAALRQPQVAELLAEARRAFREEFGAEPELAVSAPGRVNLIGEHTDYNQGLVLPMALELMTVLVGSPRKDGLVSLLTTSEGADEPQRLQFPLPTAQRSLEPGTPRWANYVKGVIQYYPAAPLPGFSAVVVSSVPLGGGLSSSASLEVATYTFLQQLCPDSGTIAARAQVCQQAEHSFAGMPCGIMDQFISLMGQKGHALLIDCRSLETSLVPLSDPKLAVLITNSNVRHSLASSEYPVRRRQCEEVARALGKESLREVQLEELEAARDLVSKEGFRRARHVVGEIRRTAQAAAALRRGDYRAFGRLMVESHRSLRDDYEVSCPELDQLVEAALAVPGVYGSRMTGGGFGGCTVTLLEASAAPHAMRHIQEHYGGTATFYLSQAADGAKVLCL
#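 The enzyme phosphorylates galactose (100 uM) using ATP (35 uM); inhibition is detected as higher residual ATP, quantified by bioluminescence after 1 h reaction at room temperature, pH 8.0.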
# TrxR1 inh – rat TrxR1 inhibition. Potency, µM (doses to about 114 µM), inactives show at the highest dose activity change, negative = inhibition, actives largely listed as inhibitors. O89049. recombinant rTrxR1, NADPH fluorescence consumption, selenite substrate. 390,000 tested, 1% active; note: % is set by controls: 0 for no effect and ±100 for the full control effect; nearly all actives have a fitted effect of over 65% in size
#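 Rat TrxR1 (90 nM in the dispensed reagent) was pre-reduced with 400 uM NADPH for 5 min at room temperature, then incubated with compound for 15 min. After 400 uM selenite was added, NADPH fluorescence (Ex 340/Em 450 nm) was followed for 8 min.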
# Nrf2 ARE act – activators of Nrf2 (ARE) signaling; AREc32 ARE-luciferase reporter (MCF7-derived line), luminescence, 24 h; Potency, µM (highest dose often 46.1 µM), without a hit: at the top dose activation, usual class: activators; 410,000 tested, 0.31% active; AID 624171; note: % of control where 0% means no effect; nearly all actives have a fitted effect of over 65% in size
#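 ARE-driven firefly luciferase activity in AREc32 cells measured after a 24 hr compound exposure at 37 deg C, using Steady-Glo reagent and a 30 min room-temperature hold.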
# Nrf2 inh – inhibitors of Nrf2 signaling; A549 ARE-Fluc reporter, luciferase luminescence, 18-24 h; Potency, µM (highest dose often 46 µM), for the others: at the top dose activity change, negative = inhibition, usual class: inhibitors; 360,000 tested, 2.1% active; AID 504444; note: % is set by controls: 0 for no effect and ±100 for the full control effect; nearly all actives have a fitted effect of over 60% in size
#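 Concentration-response testing used A549 ARE_Fluc cells at 5000 cells/well. Following an 18-24 h compound incubation, viability was read by fluorescence (Ex 405/Em 525) and luciferase output by luminescence.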
# Numbers without * were called inactive; ? = inconclusive; · = not tested or not shown; ! = not confirmed by another sample; [ ] = remark or other dose. Calls come from the whole dose curve; as a rule, active = well fitted curve in the direction sought with a large enough effect; inconclusive = small, poorly fitted or top-dose-only effect, or another doubt; inactive = no such curve, though single readings can be large; an effect the other way counts as inactive or inconclusive. Potency is the fitted concentration of half-maximal effect.
SMILES,TrxR1 substrate,A549 viability,GALK inhibitor,TrxR1 inh,Nrf2 ARE act,Nrf2 inh
CCn1ccc2cc(S(=O)(=O)N3CCCN(C(=O)Nc4ccccc4OC)CC3)ccc21,4.6%[57.1 µM],5.0%,·,18.6%[57.1 µM],-0.8%,·
COc1cc(CC(=O)Nc2cccc(S(=O)(=O)N(C)c3ccccc3)c2)cc(OC)c1OC,-8.4%,?,·,17.2%,5.3%,14.6µM*
COc1ccc(C(=O)n2nnc3ccccc32)cc1OC,-5.6%,3.8%,·,3.16µM*,-0.1%,-19.4%
CCOC(=O)N1C(=O)[C@@](CC)(c2ccccc2)N1C(=O)OCC,-8.9%,-14.6%,·,2.24µM*,10.2%,?
CN(C)c1nc(SCCOC(=O)c2ccccc2)nc(N(C)C)n1,5.5%[57.1 µM],0.7%,-3.2%,10.5%[57.1 µM],-0.2%,2.2%
O=C(CSc1c2c(nc3cc(Cl)ccc13)CCCC2)N1CCN(c2ccccc2F)CC1,-1.8%,?,·,4.8%,?,?
Cc1cccc2sc(NC(=O)C3c4ccccc4Oc4ccccc43)nc12,1.8%,-11.1%,-2.4%,5.9%,-0.2%,20.6µM*
Fc1ccc(C2Nc3cccc4cccc(c34)N2)cc1,-2.4%,-11.1%,0.3%,25.1µM*,3.7%,?
COc1ccc(CN(C)C(=O)CCC(=O)N2CCN(S(=O)(=O)c3ccc(Cl)cc3)CC2)c(OC)c1,3.5%,-13.9%,·,13.3%,-0.7%,11.6µM*
Cc1cccc(C(=O)N2CCc3cc(CNS(=O)(=O)c4ccc(F)c(Cl)c4)ccc32)c1,0.3%[57.1 µM],12.5%,·,9.9%[57.1 µM],-0.4%,·
CCOc1ccc2nc(NC(=O)C3CCCN(S(=O)(=O)c4c(C)noc4C)C3)sc2c1 (stereo not given),-0.7%[57.1 µM],-25.8%,2.9%,-9.3%[57.1 µM],-0.2%,20.6µM*
CCOc1cccc(C(=O)Nc2ccc3oc(-c4cccnc4)nc3c2)c1,21.0%,-9.7%,-4.4%,35.1%,-0.1%,9.2µM*
CC(C)CC1NC(=O)N(CC(=O)N2c3ccccc3NC(=O)C2(C)C)C1=O (stereo not given),2.1%,6.8%,-1.7%,28.8%,-0.7%,-10.4%
Cc1c(C#N)c(O)n(CCO)c(=O)c1N=Nc1ccc(S(N)(=O)=O)cc1,-16.1%,14.6µM*,0.0%,-20.2%,0.2%,-18.0%
CC1=C(c2ccc(C)c(C)c2)S(=O)(=O)N=C1N1CCN(c2cccc(C)c2)C(C)C1 (stereo not given),-5.8%,5.2%,·,16.0%,0.2%,-11.4%
Cc1cccc2sc(NC(=O)C3CC3)nc12,1.9%[57.1 µM],-0.6%,0.1%,15.4%[57.1 µM],?,?
CC(C)c1ccc(NC(=O)C2(C)Cc3c(-c4ccc5c(c4)OCO5)ccnc3O2)cc1 (stereo not given),·,·,·,·,2.9%,·
CCC(Sc1nc2cc3c(cc2c(=O)n1CCCCCC(=O)NCc1ccc2c(c1)OCO2)OCO3)C(=O)NCCCOC (stereo not given),2.9%[57.1 µM],-3.1%,·,11.7%[57.1 µM],2.5%,·
COc1cccc(CNC(=O)C(CC(C)C)NS(=O)(=O)c2ccc3c(c2)oc(=O)n3C)c1 (stereo not given),-4.8%,17.9%,·,-2.6%,0.7%,-9.9%
NCCCn1c(C(=O)c2cc(Cl)c(N)c(Cl)c2)c2ccc(C(F)(F)F)cc2[n+]1[O-],-8.5%,-19.2%,·,-33.9%,3.9%,15.7%
O=C(CCNc1ccc(Cc2ccncc2)cc1)c1ccc([N+](=O)[O-])cc1,-22.0%[57.1 µM],-7.1%,-1.8%,15.8µM*,?,?
O=C(CCl)N(CCc1ccccc1)CCc1ccccc1,0.5%,0.2%,-0.6%,11.2µM*,-2.1%,1.9%
Cc1ccc(CNC(=O)c2cc(S(=O)(=O)N3CCCCC3)ccc2N2CCOCC2)cc1,-2.6%,?,·,1.9%,-0.9%,20.6µM*
COc1ccc(N(C)C(=O)c2nc(-c3cccc(F)c3)n3c2CCCCC3)c(OC)c1,-3.1%,3.6%,·,-6.2%,-0.9%,20.4%
O=C(CNC(=O)c1ccc2ccccc2c1)OC(C(=O)Nc1cc(C(F)(F)F)ccc1Cl)c1ccccc1 (stereo not given),·,9.8%,·,·,·,2.5%
SMILES,TrxR1 substrate,A549 viability,GALK inhibitor,TrxR1 inh,Nrf2 ARE act,Nrf2 inh
O=C(NC1CCCC1)C(c1ccc(Cl)cc1)N(Cc1ccc(F)cc1)C(=O)CCl (stereo not given),4.4%,-1.7%,1.1%,12.6µM*,-0.3%,-7.2%
O=C(Nc1nc2c(s1)CCCC2)c1ccc(Br)o1,6.2%[57.1 µM],-1.2%,6.1%,-9.4%[57.1 µM],12.6µM*,?
O=C(NC(=S)N(CCc1ccccc1)CCc1ccccc1)c1ccco1,-1.8%,-19.6%,2.7%,?,?,18.4µM*
N#Cc1ccc(NC(=O)C2Cc3ccccc3CN2S(=O)(=O)c2ccc(F)cc2)cc1 (stereo not given),0.1%,?,·,19.1%,5.6%,23.1µM*
COc1ccc(-n2c(C)c(C(C)=O)c3cc(OC(=O)c4ccc(C)cc4)ccc32)cc1,7.4%,-0.4%,·,17.0%,-1.6%,?
COc1ccc(-c2cc(C(F)(F)F)nc(S(=O)(=O)CCCC(=O)Nc3cccc(O)c3)n2)cc1OC,-11.2%[57.1 µM],10.2%,-2.3%,?,?,-5.0%
CCS(=O)(=O)c1ncc(Cl)c(C(=O)Nc2ccc(C)cc2)n1,7.8%,?,5.8%,?,-2.8%,?
Cc1nn(C)c(C)c1Nc1ccc(N2C(=O)C3CC=CCC3C2=O)cc1[N+](=O)[O-] (stereo not given),-0.7%,-17.4%,0.9%,13.6%,4.8%,20.6µM*
O=C(CC(c1ccco1)S(=O)(=O)c1ccccc1)c1ccc(F)cc1 (stereo not given),8.0%,0.1%,-1.5%,50.1µM*,?,-4.6%
CCOC(=O)c1cc(=O)n2nc(-c3ccccc3F)nc2s1,0.5%[57.1 µM],-4.7%,-5.1%,11.2µM*,?,-7.7%
C[C@@H]1CN([C@@H](C)CO)C(=O)CCCn2nncc2CO[C@@H]1CN(C)C(=O)Nc1ccccc1,·,·,·,·,-1.0%,·
NC(=S)NN=C1CSSC1,·,·,·,·,10µM*,·
CCOC(=O)c1ccc(-c2ccc3ncnc(NCc4cccs4)c3c2)o1,·,?,·,·,·,0.0%
COc1cccc(C(NC(C)=O)c2ccc3cccnc3c2O)c1 (stereo not given),3.6%,-1.0%,·,15.0%,3.5%,?
O=C(CSc1ncnc2ccccc12)Nc1cccc(S(=O)(=O)N2CCOCC2)c1,5.1%[57.1 µM],-9.5%,7.0%,11.0%[11.4 µM],15.3%,16.4µM*
CC(=O)n1cc(N(C(=O)CCl)c2ccc(C)cc2)c2ccccc21,-3.4%,-10.4%,-14.4%,2µM*,?,-12.0%
CCNC(=O)Nc1cc(S(=O)(=O)Nc2ccc(OC)cc2)ccc1N1CCOCC1,-3.5%,-15.3%,·,10.6%,0.5%,4.11µM*
Oc1c(C(Nc2cccc(C(F)(F)F)c2)c2cccnc2)ccc2cccnc12 (stereo not given),-13.7%,-1.6%,1.1%,14.1µM*,7.9%,-4.0%
